# Compound activity deposited in PubChem by National Center for Advancing Translational Sciences (NCATS).
# PTHR1 ag: agonists of human PTHR1 parathyroid hormone receptor. 0.075% of 410,000 active. HEK293 GP2 PTHR1 cells, GloSensor cAMP luminescence, 1 h. Potency, µM (doses to about 115 µM), for inactives: at the highest dose activation, hits mostly activators. Q03431. AID 743266; also: potency is read from the fitted curve at half-maximal effect; nearly all actives have a fitted effect of over 55% in size
# Target sequence (Q03431 whole entry, looked up): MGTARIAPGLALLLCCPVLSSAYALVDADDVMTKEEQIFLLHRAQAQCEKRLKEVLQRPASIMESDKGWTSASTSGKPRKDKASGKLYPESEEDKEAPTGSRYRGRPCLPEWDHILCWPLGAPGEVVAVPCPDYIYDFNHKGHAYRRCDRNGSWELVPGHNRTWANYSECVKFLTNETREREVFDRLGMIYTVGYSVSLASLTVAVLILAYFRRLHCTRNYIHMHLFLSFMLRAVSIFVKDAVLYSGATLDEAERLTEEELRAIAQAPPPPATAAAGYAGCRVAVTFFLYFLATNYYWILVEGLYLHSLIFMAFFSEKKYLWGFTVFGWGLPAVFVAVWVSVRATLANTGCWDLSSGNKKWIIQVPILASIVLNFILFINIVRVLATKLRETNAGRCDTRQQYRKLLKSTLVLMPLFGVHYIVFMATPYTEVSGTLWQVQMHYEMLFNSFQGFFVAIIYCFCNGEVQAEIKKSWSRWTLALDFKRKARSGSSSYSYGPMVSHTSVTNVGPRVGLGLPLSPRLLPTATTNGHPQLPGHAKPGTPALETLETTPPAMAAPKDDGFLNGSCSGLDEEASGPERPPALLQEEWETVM
#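 HEK-293-derived GP2 cells expressing PTHR1 and a GloSensor cAMP reporter, 3,000/well, plated overnight, given luciferin plus IBMX (each 0.5 mM as added) for 1 h at 37 °C, then compound for 1 h at 37 °C. Luminescence was read after 15 min at room temperature.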
# Integrin act MD: activates integrin-mediated alleviation for muscular dystrophy; alpha7betagal myoblasts, beta-gal FDG fluorescence, 48 h; 0.064% of 350,000 active; Potency, µM (top dose mostly 38.3 µM), inactives show at the highest dose activation, usual class: activators; AID 624291;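 also: potency is read from the fitted curve at half-maximal effect; 100% = response of the positive control SU9516; nearly all actives have a fitted effect of over 60% in size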
#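 Alpha7betagal+/- myoblasts (passage 13) were plated 16-24 hr, then exposed to compounds (1:260 dilution of DMSO stock) for 48 hours at 37C. After MPER lysis, β-galactosidase reporter activity was read as FDG fluorescence (ex 480/em 540) after 30 minutes.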
# MBNL1 CUG block: MBNL1-poly(CUG) RNA binding inhibition; TR-FRET MBNL1-His/biotin-(CUG)12 binding, 665/545 ratio; Potency, µM (top dose mostly 57.5 µM), for the others: at the top dose activity change, negative = inhibition, hits mostly inhibitors; 0.036% of 280,000 active; active = well fitted inhibition curve with a large enough effect in the signal ratio, with a control signal flat, not every such curve was filed as active; inconclusive = small, poorly fitted or top-dose-only effect, or effect the other way, or a change in a side signal; inactive = no such curve, though single readings can be large or run the other way; the % refers to the signal ratio; also: potency is read from the fitted curve at half-maximal effect; % is scaled to controls: 0 for no effect and ±100 for the full control effect
#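 His-tagged MBNL1 binding to biotinylated (CUG)12 RNA was measured by TR-FRET using terbium anti-His antibody (0.055 ng/ul final) and streptavidin-XL665 (5 nM final). Compounds were titrated 92 nM to 58 uM; 60 min at room temperature.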
# CBFb-RUNX1 inh: CBF-beta/RUNX1 interaction disruption; Q01196+Q13951; AlphaScreen CBFb-His/RUNX1-biotin binding, biochemical; Potency, µM (doses to about 59.8 µM), without a hit: top-dose activity, negative = inhibition, most hits filed as inhibitors; 230,000 tested, under 10 active; also: % of control where 0% means no effect
#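 Inhibition was taken as any reduction in AlphaScreen signal from the CBF-beta–RUNX1 pair (His and biotin tags, 30 nM each), measured after compound (15 min) and bead (90 min) incubations at room temperature.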
# DRD3 agonist: activates the human D3 dopamine receptor | P35462 | D3R DiscoveRx beta-arrestin cells, luminescence, 90 min | max activation, % | 0.58% of 410,000 active | AID 652048; in the data active = max activation above about 30%; also: 0% is about no effect
#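 Agonist-mode cell screen: cells plated at 1500/well and incubated overnight at 37 °C, then exposed to library compounds for 90 min at 37 °C. Detection reagent was added for 30–60 min at room temperature, and luminescence was read.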
# DRD3 antagonist: D3 dopamine receptor (human) antagonism | max response, negative = inhibition, % | 2.5% of 360,000 active | P35462 | D3R cells, DiscoveRx beta-arrestin luminescence, antagonist mode; active compounds read low; in the data active = max response below about -50%; inconclusive = no clear call, values can overlap the other calls; also: % is scaled to controls: 0 for no effect and ±100 for the full control effect
#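 Cells plated overnight at 1500 cells/well, then exposed to library compounds with dopamine controls for 90 minutes at 37 degrees C. DiscoveRx reagent added for 30–60 minutes at room temperature; luminescence read, quantitative HTS format.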
# Starred values were filed as active, the others as inactive; i = inactive; ? = inconclusive; nt = no result given; [ ] = remark or other dose. The list is not random: actives were taken first. Their share in the collection is about 2.8%. Unless noted, calls follow the shape of the dose curve; as a rule, active = well fitted curve in the direction sought with a large enough effect; inconclusive = small, poorly fitted or top-dose-only effect, or another doubt; inactive = no such curve, though single readings can be large; an effect the other way counts as inactive or inconclusive.
SMILES,PTHR1 ag,Integrin act MD,MBNL1 CUG block,CBFb-RUNX1 inh,DRD3 agonist,DRD3 antagonist
O=C(CN1C(=O)C2C3C=CC(C3)C2C1=O)OCC(=O)c1ccc(Cl)c([N+](=O)[O-])c1 (stereo not drawn),-16%,-16%,nt,nt,-30,-70*
Cc1cc(C)n(CC(=O)N/N=C/c2cc([N+](=O)[O-])ccc2O)n1,-8%,-3%,?,-5%,-13,-56*
COc1ccc(Cl)cc1NC(=O)c1ncn(-c2ccccc2)n1,-22%,nt,nt,nt,-15,nt
CCOC(=O)c1oc2ccc(CNC3CCCCC3)c(Cl)c2c1C,9%[57.5 µM],-58%,0%,-4%,-36,-86*
Cc1ccc(NC(=S)NCCO)c(C)c1,i,-20%,3%,5%,-7,-56*
Cc1ccccc1Nc1c(-c2ccccn2)nc2ccccn12,-41%,-44%,29%,nt,-28,?
C[C@H](CCCC/C=C/C(=O)O)O[C@@H]1O[C@@H](C)[C@H](O)C[C@H]1O,1%,31%,nt,nt,44*,3
COc1ccc(OC)c(C(C)NC(=O)Nc2cccc(C(C)=O)c2)c1 (stereo not drawn),-7%,-18%,-20%,11%,2,13
CCCCn1nnnc1C(c1ccnc2ccccc12)N1CCN(C/C=C/c2ccccc2)CC1 (stereo not drawn),i,nt,nt,nt,-18,-24
O=c1[nH]cnc2c([N+](=O)[O-])cccc12,-7%[57.5 µM],14%,?,4%,-11,-80*
CCOC(=O)CNS(=O)(=O)c1ccc2c3c(cccc13)C(=O)N2CC,-8%,?,?,2%,3,7
COc1ccc(-c2oc(=O)c3cc(OC)c(OC)cc3c2C(F)(F)F)cc1,-18%,3%,nt,nt,62*,21
CCc1nn2c(=O)cc(COC(=O)c3cc(Cl)c(OC)c(OC)c3)nc2s1,-41%,-33%,nt,nt,1,14
COCCCNCCCOc1ccc(C)cc1Br,i,-44%,7%,3%,-20,-73*
COc1ccccc1C1CCN(Cc2ccc3ccccc3c2)CC1,-17%,-20%,3%,nt,-34,-62*
N#Cc1ccc(CSc2nc(N)cc(N)n2)cc1,i,-22%,-1%,nt,-11,-55*
COc1ccc(CNC(=O)CN2C(=O)CSc3ccc(S(=O)(=O)N4CCCC4)cc32)cc1,i,nt,nt,nt,-11,nt
COCCn1c(SCCN2CCCCC2)nc2ccccc2c1=O,i,0%,-15%,2%,-6,-65*
O=C(c1cc(-c2ccc3c(c2)OCO3)on1)N1CCN(c2ccc(F)cc2)CC1,-73%,15%,-7%,1%,-10,8
CCC[N+]1(CC#CC(O)(c2ccccc2)C2CCCCC2)CCCCC1 (stereo not drawn),-20%,-11%,-5%,17%,-45,-54*
O=C1CC2(CCCCC2)CC(=O)N1CCc1ccccc1,i,?,nt,nt,6,1
OCCNc1nc(N2CCN(c3ccccc3)CC2)nc2ccccc12,-11%,-51%,-3%,nt,-14,-11
O=C(CN1C(=O)c2ccccc2S1(=O)=O)NC1CCCC1,-64%[57.5 µM],15%,-3%,10%,-3,-52*
Cc1cc(C)c(C#N)c(SCCS(=O)(=O)Cc2ccccc2)n1,i,-19%,-9%,8%,-11,-84*
CC(C)c1ccc(CNCCCSc2ncccn2)cc1,-15%,-66%,-3%,nt,-4,112
CCN(C(=O)CSc1nnc(-c2ccc(OC)cc2)n1C(C)C)C1CCS(=O)(=O)C1 (stereo not drawn),i,-22%,nt,nt,3,20
O=C(c1cn(CCOc2ccc(Cl)cc2)c2ccccc12)C1CCCCC1,-9%,nt,nt,nt,8,nt
